This is an account of results in PubChem BioAssay (NCI).

About 83,000 compounds went through this panel and 20% of them were active in at least one assay; those are over-represented in the sample as a whole.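 Values shown are percent growth following 48 h exposure of cells in 96-well plates to a single concentration of compound; below 10 was considered active.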 Unmarked numbers belong to inactive results. The source made the active and inactive calls.

In one test the test system is OVCAR-3 ovarian. As to the kind of experiment: NCI-60 one-dose screen, 48 h (100 = growth as untreated, 0 = no growth, -100 = all killed). The following applies: 10 µM.
Take `COc1ccc(C2c3sc4ccc(C)cc4c3Oc3nc(N)nc(N)c32)cc1` (stereo not drawn): the growth is 96.8%.
Still for that read-out and setting: under `Cc1cc(N=C2NC(=O)S/C2=C\c2ccc(F)cc2)n[nH]1` stands 20.2%; under `Cn1cc(-c2nnc(N)nc2-c2c[nH]c3ccccc23)c2cc(Br)cnc21`, 65.1%; under `O=C(CC(=O)Nc1ccc(Oc2ncnc3scc(Nc4n[nH]c(=S)s4)c23)cc1)Nc1ccc(Cl)cc1`, 82.7%.
The same measure, in the same setting: for `O=C1NC2C=CC=CC2/C1=C1/SC(=S)N(C2CC(=O)N(c3ccc(Br)cc3)C2=O)C1=O` (stereo not drawn) the value was 92.2%; for `CC1(C)CC(=O)C2=C(C1)N(Cc1ccc(C(=O)O)cc1)C1=C(C(=O)CC(C)(C)C1)C2c1ccc(Cl)cc1`, 112%; for `Cc1ccc2c(c1)C(=O)/C(=C/c1ccc([N+](=O)[O-])cc1)S2`, 103%.
`O=C(Nc1ccc(OCc2ccc(Cl)cc2)cc1)Nc1ccc(Cl)c(C(F)(F)F)c1`: the growth was 29.3%.
In the case of `Cn1cc(-c2nc(N)nnc2-c2c[nH]c3ccccc23)c2cc(Br)cnc21`, the growth was 9.25% (active).
Turning to `O=C(CSc1nc2ccccc2c(=O)n1-c1ccc(Cl)cc1)Nc1ccc(-c2nc3ccccc3[nH]2)cc1`, the growth was -35.5% (active).
On the same count and under the same terms, for `Cc1ccc2c(c1)C(=O)/C(=C/c1c[nH]c3ccccc13)S2` the value was 42.7%; for `COc1cccc(O)c1/C=C1\SCc2cc3c(OC)cccc3[o+]c21`, 108%.
Still for that read-out and setting: for `COc1cc(C2CC(c3ccc(Oc4ccc(Cl)cc4)cc3)=NN2c2nc(-c3ccc(Cl)cc3)c(C#N)c(N3CCOCC3)n2)cc(OC)c1OC` (stereo not drawn) the value was 117%.
The same measure, in the same setting: for `O=C(Nc1ccc(OCC(=O)c2ccc(Cl)cc2)cc1)Nc1ccc(Cl)c(C(F)(F)F)c1` the value was 34%.
With `Cc1ccc2sc3c(c2c1)Oc1nc[nH]c(=O)c1C3c1cccc(F)c1` (stereo not drawn), the growth was 114%.
For `Cc1cc(N=C2NC(=O)/C(=C/c3cc(C(C)(C)C)c(O)c(C(C)(C)C)c3)S2)n[nH]1`, the growth was 9.43% (active).
Same read-out and setting: under `COc1ccc(C2c3sc4ccc(C)cc4c3Oc3nc[nH]c(=O)c32)cc1` (stereo not drawn) stands 89%; under `COc1cccc(C(=O)CSc2nc(-c3ccc(OCc4ccccc4)c(OC)c3)c(C#N)c(=O)[nH]2)c1`, 106%.
On to `Cc1ccc(COc2ccc(NC(=O)Nc3ccc(Cl)c(C(F)(F)F)c3)cc2)cc1`, for which the growth was 68.7%.
Still for that read-out and setting: for `CC(C)(C)c1cc(/C=C2\S/C(=N/c3ncn[nH]3)NC2=O)cc(C(C)(C)C)c1O` the value was 17.3%.
In the case of `Cn1cc(/C=C(/SS/C(=C/c2cn(C)c3cccc(C(=O)O)c23)C(=O)O)C(=O)O)c2c(C(=O)O)cccc21`, the growth was 109%.
The same measure, in the same setting: for `COc1ccc(C(=O)COc2ccc(NC(=O)Nc3ccccc3)cc2)cc1` the value was 104%; for `CCn1c(SCC(=O)Nc2ccc(-c3nc4ccccc4[nH]3)cc2)nc2ccccc2c1=O`, -66.1% (active); for `O=C(Nc1ccc(OCc2ccc(F)cc2)cc1)Nc1ccc(Cl)c(C(F)(F)F)c1`, 34.5%.
As to `O=C(CC(=O)Nc1ccc(Oc2ncnc3scc(Nc4n[nH]c(=S)s4)c23)cc1)Nc1ccc(Br)cc1`, the growth was 105%.
Regarding `COc1ccc(C(=O)COc2ccc(NC(=O)Nc3ccc(Cl)c(C(F)(F)F)c3)cc2)cc1`, the growth is 28.3%.
Same read-out and setting: for `O=C(Nc1ccc(Oc2ncnc3scc(Nc4n[nH]c(=S)s4)c23)cc1)C1(C(=O)Nc2cccc(C(F)(F)F)c2)CC1` the value was 104%.
The same measure, in the same setting: under `O=C1NC(=S)S/C1=C\c1cn(-c2ccccc2)nc1-c1ccc([N+](=O)[O-])cc1` stands 21.7%.
On to `O=C(CSc1nc2ccccc2c(=O)n1-c1ccc(Cl)cc1)Nc1ccc(-c2nc3ccc([N+](=O)[O-])cc3[nH]2)cc1`, for which the growth was 19.4%.

A further test relates to HS 578T breast. Described as above. To be noted: 10 µM.
Turning to `COc1ccc(C2c3sc4ccc(C)cc4c3Oc3nc(N)nc(N)c32)cc1` (stereo not drawn), the growth is 78.8%.
Same read-out and setting: under `Cc1cc(N=C2NC(=O)S/C2=C\c2ccc(F)cc2)n[nH]1` stands 10%.
Same read-out and setting: for `Cn1cc(-c2nnc(N)nc2-c2c[nH]c3ccccc23)c2cc(Br)cnc21` the value was 77.3%.
Still for that read-out and setting: for `O=C(CC(=O)Nc1ccc(Oc2ncnc3scc(Nc4n[nH]c(=S)s4)c23)cc1)Nc1ccc(Cl)cc1` the value was 86%; for `O=C1NC2C=CC=CC2/C1=C1/SC(=S)N(C2CC(=O)N(c3ccc(Br)cc3)C2=O)C1=O` (stereo not drawn), 98.9%.
In the case of `CC1(C)CC(=O)C2=C(C1)N(Cc1ccc(C(=O)O)cc1)C1=C(C(=O)CC(C)(C)C1)C2c1ccc(Cl)cc1`, the growth was 105%.
Regarding `Cc1ccc2c(c1)C(=O)/C(=C/c1ccc([N+](=O)[O-])cc1)S2`, the growth is 86%.
Still for that read-out and setting: under `O=C(Nc1ccc(OCc2ccc(Cl)cc2)cc1)Nc1ccc(Cl)c(C(F)(F)F)c1` stands 22.1%; under `Cn1cc(-c2nc(N)nnc2-c2c[nH]c3ccccc23)c2cc(Br)cnc21`, 40.7%.
On the same count and under the same terms, under `O=C(CSc1nc2ccccc2c(=O)n1-c1ccc(Cl)cc1)Nc1ccc(-c2nc3ccccc3[nH]2)cc1` stands -27.4% (active); under `Cc1ccc2c(c1)C(=O)/C(=C/c1c[nH]c3ccccc13)S2`, 55.6%; under `COc1cccc(O)c1/C=C1\SCc2cc3c(OC)cccc3[o+]c21`, 111%.
Turning to `COc1cc(C2CC(c3ccc(Oc4ccc(Cl)cc4)cc3)=NN2c2nc(-c3ccc(Cl)cc3)c(C#N)c(N3CCOCC3)n2)cc(OC)c1OC` (stereo not drawn), the growth is 104%.
The same measure, in the same setting: for `O=C(Nc1ccc(OCC(=O)c2ccc(Cl)cc2)cc1)Nc1ccc(Cl)c(C(F)(F)F)c1` the value was 18%.
The same measure, in the same setting: under `Cc1ccc2sc3c(c2c1)Oc1nc[nH]c(=O)c1C3c1cccc(F)c1` (stereo not drawn) stands 94.4%; under `Cc1cc(N=C2NC(=O)/C(=C/c3cc(C(C)(C)C)c(O)c(C(C)(C)C)c3)S2)n[nH]1`, -3.19% (active); under `COc1ccc(C2c3sc4ccc(C)cc4c3Oc3nc[nH]c(=O)c32)cc1` (stereo not drawn), 78.5%.
On to `COc1cccc(C(=O)CSc2nc(-c3ccc(OCc4ccccc4)c(OC)c3)c(C#N)c(=O)[nH]2)c1`, for which the growth is 90.8%.
With `Cc1ccc(COc2ccc(NC(=O)Nc3ccc(Cl)c(C(F)(F)F)c3)cc2)cc1`, the growth is 86.7%.
On the same count and under the same terms, under `CC(C)(C)c1cc(/C=C2\S/C(=N/c3ncn[nH]3)NC2=O)cc(C(C)(C)C)c1O` stands 11.8%.
The same measure, in the same setting: under `Cn1cc(/C=C(/SS/C(=C/c2cn(C)c3cccc(C(=O)O)c23)C(=O)O)C(=O)O)c2c(C(=O)O)cccc21` stands 108%; under `COc1ccc(C(=O)COc2ccc(NC(=O)Nc3ccccc3)cc2)cc1`, 97.3%; under `CCn1c(SCC(=O)Nc2ccc(-c3nc4ccccc4[nH]3)cc2)nc2ccccc2c1=O`, -37.8% (active).
Still for that read-out and setting: under `O=C(Nc1ccc(OCc2ccc(F)cc2)cc1)Nc1ccc(Cl)c(C(F)(F)F)c1` stands 24%; under `O=C(CC(=O)Nc1ccc(Oc2ncnc3scc(Nc4n[nH]c(=S)s4)c23)cc1)Nc1ccc(Br)cc1`, 96.7%; under `COc1ccc(C(=O)COc2ccc(NC(=O)Nc3ccc(Cl)c(C(F)(F)F)c3)cc2)cc1`, 53.4%.
Consider `O=C(Nc1ccc(Oc2ncnc3scc(Nc4n[nH]c(=S)s4)c23)cc1)C1(C(=O)Nc2cccc(C(F)(F)F)c2)CC1`, for which the growth is 100%.
Same read-out and setting: under `O=C1NC(=S)S/C1=C\c1cn(-c2ccccc2)nc1-c1ccc([N+](=O)[O-])cc1` stands 30.1%; under `O=C(CSc1nc2ccccc2c(=O)n1-c1ccc(Cl)cc1)Nc1ccc(-c2nc3ccc([N+](=O)[O-])cc3[nH]2)cc1`, 11.8%.
